The subject of one test is PIK3CD. Further details: species or system human, MV4-11 + K-562 + COLO205 + SK-N-BE2 + OVCAR-8. To be noted: read-out: apparent Kd; compound concentrations: 100 nM and 1000 nM (sheet 'Samples'), CATDS: 0.88201100485399897; n = 1.
The test system of the next test is PIP4K2C. Also noted: species or system human, MV4-11 + K-562 + COLO205 + SK-N-BE2 + OVCAR-8. To be noted: read-out: apparent Kd; compound concentrations: 100 nM and 1000 nM (sheet 'Samples'), CATDS: 1; n = 1.
The subject of the next test is PKM. Further details: species or system human, MV4-11 + K-562 + COLO205 + SK-N-BE2 + OVCAR-8. To be noted: read-out: apparent Kd; compound concentrations: 100 nM and 1000 nM (sheet 'Samples'), CATDS: 1; n = 1.
The subject of a further test is PRKCI. Also noted: species or system human, MV4-11 + K-562 + COLO205 + SK-N-BE2 + OVCAR-8. To be noted: read-out: apparent Kd; compound concentrations:100 nM and 1000 nM (sheet 'Samples'); n = 1.
The test system of the next test is PRKD1. Further details: species or system human, MV4-11 + K-562 + COLO205 + SK-N-BE2 + OVCAR-8. To be noted: read-out: apparent Kd; compound concentrations:100 nM and 1000 nM (sheet 'Samples'); n = 1.
The next test has as its system PRKAG1. Also noted: species or system human, MV4-11 + K-562 + COLO205 + SK-N-BE2 + OVCAR-8. To be noted: read-out: apparent Kd; compound concentrations:100 nM and 1000 nM (sheet 'Samples'); n = 1.
Another test relates to PRKAG2. Further details: species or system human, MV4-11 + K-562 + COLO205 + SK-N-BE2 + OVCAR-8. To be noted: read-out: apparent Kd; compound concentrations:100 nM and 1000 nM (sheet 'Samples'); n = 1.
For a further test, the system named is RABL3. Further details: species or system human, MV4-11 + K-562 + COLO205 + SK-N-BE2 + OVCAR-8. To be noted: read-out: apparent Kd; compound concentrations:100 nM and 1000 nM (sheet 'Samples'); n = 1.
Another test deals with TGFBR1. Also noted: species or system human, MV4-11 + K-562 + COLO205 + SK-N-BE2 + OVCAR-8. To be noted: read-out: apparent Kd; compound concentrations:100 nM and 1000 nM (sheet 'Samples'); n = 1.
The next test deals with TGFBR2. Also noted: species or system human, MV4-11 + K-562 + COLO205 + SK-N-BE2 + OVCAR-8. To be noted: read-out: apparent Kd; compound concentrations:100 nM and 1000 nM (sheet 'Samples'); n = 1.
For the next test, the system named is TNIK. Also noted: species or system human, MV4-11 + K-562 + COLO205 + SK-N-BE2 + OVCAR-8. To be noted: read-out: apparent Kd; compound concentrations:100 nM and 1000 nM (sheet 'Samples'); n = 1.
The test system of the next test is PRKX;PRKY. Further details: species or system human, MV4-11 + K-562 + COLO205 + SK-N-BE2 + OVCAR-8. To be noted: read-out: apparent Kd; compound concentrations: 100 nM and 1000 nM (sheet 'Samples'), CATDS: 0.167379705383528; n = 1.
The next test has as its system STK10. Further details: species or system human, MV4-11 + K-562 + COLO205 + SK-N-BE2 + OVCAR-8. To be noted: read-out: apparent Kd; compound concentrations: 100 nM and 1000 nM (sheet 'Samples'), CATDS: 0.394091035560725; n = 1.
A further test deals with ACOX1. To be noted: read-out: apparent Kd, n = 1.
The subject of the next test is AKT3. To be noted: read-out: apparent Kd, n = 1.
Another test deals with CDC42. To be noted: read-out: apparent Kd, n = 1.
Another test deals with STK16. To be noted: read-out: apparent Kd, n = 1.
A further test deals with TTN. To be noted: read-out: apparent Kd, n = 1.
The next test concerns the target Q6ZSR9 (human, UniProt Q6ZSR9). Further details: species or system MV4-11 + K-562 + COLO205 + SK-N-BE2 + OVCAR-8. To be noted: read-out: apparent Kd, n = 1.
A further test concerns RPS6KB1. Further details: species or system human, MV4-11 + K-562 + COLO205 + SK-N-BE2 + OVCAR-8. To be noted: read-out: apparent Kd, n = 1.
The mark [1] stands for this setting: compound concentrations:100 nM and 1000 nM (sheet 'Samples').

Read-outs that look alike come from different tables or passages of the source.

Sequence of Q6ZSR9 (Q6ZSR9 whole entry, looked up): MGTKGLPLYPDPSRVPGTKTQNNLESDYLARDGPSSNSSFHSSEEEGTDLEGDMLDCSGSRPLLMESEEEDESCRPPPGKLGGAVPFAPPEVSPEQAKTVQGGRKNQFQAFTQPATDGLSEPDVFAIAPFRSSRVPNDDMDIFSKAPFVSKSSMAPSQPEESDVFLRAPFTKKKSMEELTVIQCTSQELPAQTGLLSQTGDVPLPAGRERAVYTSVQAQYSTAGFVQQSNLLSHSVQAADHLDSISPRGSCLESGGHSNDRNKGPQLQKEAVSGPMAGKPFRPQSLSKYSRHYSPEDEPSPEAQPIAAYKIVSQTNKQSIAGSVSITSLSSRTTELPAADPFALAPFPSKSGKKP

Consider `CCn1c(-c2ccncc2)nc2cnccc21` [SB-735216], for which the potency estimated from few doses in the test on PIK3CD was 172 nM.
As for `COc1cc(Nc2nccc(N3CCC(NC(=O)C(C)c4ccc(Cl)cc4)C3)n2)cc(OC)c1OC` (stereo not drawn) [GSK1379757A], in the test with PIP4K2C, the potency estimated from few doses is 1640 nM.
On to `Cn1cc(C2=C(c3cn(C)c4ccc(OCc5ccccc5)cc34)C(=O)NC2=O)c2ccccc21` [RO0317432-000], for which the potency estimated from few doses in the test on PKM is 1860 nM.
For `CCn1c(-c2nonc2N)nc2ccccc21` [SB-693162], the potency estimated from few doses in the test with PRKCI is 2410 nM.
`Cc1cccc(-c2nc(Nc3ccc4c(cnn4C)c3)c3ccccc3n2)n1` [GW876731X]: in the test on PRKD1, the potency estimated from few doses is 92.8 nM.
Take `COc1ccccc1-c1ccc2c(NC(=O)C3CC3)n[nH]c2n1` [SB-711239]: the results for the potency estimated from few doses in the test with PRKAG1 and in the test with PRKAG2 were 1190 nM and 1270 nM, respectively.
On to `Cc1cccc(-c2n[nH]cc2-c2ccc3ncccc3n2)n1` [GW786460X], for which the potency estimated from few doses was 1260 nM in the test on RABL3, 1.39 nM in the test on TGFBR1, 112 nM with TGFBR2 and 1720 nM with TNIK.
`CC1=C(C(=O)Nc2cc3cn[nH]c3cc2F)C(c2ccc(C(F)(F)F)cc2)CC(=O)N1` (stereo not drawn) [GSK429286A]: in the test on PRKX;PRKY, the potency estimated from few doses is 2000 nM.
For `COc1cc2ncn(-c3cc(OCC4CCCO4)c(C(N)=O)s3)c2cc1OC` (stereo not drawn) [GSK204607A], the potency estimated from few doses with STK10 was 614 nM.
On to Lestaurtinib, for which the potency estimated from few doses with ACOX1 (compound concentrations:100 nM and 1000 nM (sheet 'Lestaurtinib' of Supplementary Table 1),run:Lestaurtinib_02364_R2,Plate:MR002) is 1360 nM; in the test on ACOX1 (compound concentrations:100 nM and 1000 nM (sheet 'Lestaurtinib' of Supplementary Table 1),run:Lestaurtinib_02624_R1,Plate:MR020) it was 1670 nM; in the test with AKT3 (compound concentrations:100 nM and 1000 nM (sheet 'Lestaurtinib' of Supplementary Table 1),run:Lestaurtinib_02339_R2,Plate:MR001), 1910 nM; in the test with AKT3 (compound concentrations:100 nM and 1000 nM (sheet 'Lestaurtinib' of Supplementary Table 1),run:Lestaurtinib_03172_R3,Plate:MR031) it was 1540 nM; with CDC42 (compound concentrations:100 nM and 1000 nM (sheet 'Lestaurtinib' of Supplementary Table 1),run:Lestaurtinib_02437_R1,Plate:MR007), 1440 nM; in the test on CDC42 (compound concentrations:100 nM and 1000 nM (sheet 'Lestaurtinib' of Supplementary Table 1),run:Lestaurtinib_02765_R3,Plate:MR026), 1440 nM. Also, the potency estimated from few doses is 1430 nM in the test with STK16 (compound concentrations:100 nM and 1000 nM (sheet 'Lestaurtinib' of Supplementary Table 1),run:Lestaurtinib_02422_R1,Plate:MR006); 1340 nM in the test with STK16 (compound concentrations:100 nM and 1000 nM (sheet 'Lestaurtinib' of Supplementary Table 1),run:Lestaurtinib_03260_R1,Plate:MR033); 1910 nM in the test with TTN (compound concentrations:100 nM and 1000 nM (sheet 'Lestaurtinib' of Supplementary Table 1),run:Lestaurtinib_02364_R1,Plate:MR002); 737 nM with TTN (compound concentrations:100 nM and 1000 nM (sheet 'Lestaurtinib' of Supplementary Table 1),run:Lestaurtinib_02606_R2,Plate:MR019).
On to `CCn1c(-c2nonc2N)nc2cnc(Oc3cccc(NC(=O)c4ccc(N(C)C)cc4)c3)cc21` [GSK248233A], for which the potency estimated from few doses is 2120 nM in the test with Q6ZSR9 (setting [1]) and 978 nM with RPS6KB1 (setting [1]).
On to `Nc1nonc1-c1nc2cnccc2n1C1CC1` [SB-736302], for which the potency estimated from few doses in the test with RPS6KB1 (compound concentrations: 100 nM and 1000 nM (sheet 'Samples'), CATDS: 0.26812352090996999) was 794 nM.
As to `COC[C@H](NC1=NC(=O)/C(=C/c2ccc3ncccc3c2)S1)c1ccccc1` [RO4595946-000], in the test with Q6ZSR9 (compound concentrations: 100 nM and 1000 nM (sheet 'Samples'), CATDS: 1), the potency estimated from few doses was 1580 nM.

Source of the values: publication PMC11062922 (Nature Chemical Biology, 2023).
